Test [1] in a line: NCI Yeast Anticancer Drug Screen. Data for the rad50 strain (AID 155).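 Further: 0% = growth of vehicle-only cultures of the same strain.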 Conditions: S. cerevisiae rad50 strain growth inhibition, stronger effect = higher value. The method in brief: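 Cells are treated with compound, grown, and their growth is then scored against vehicle-only cultures of the same repair-deficient yeast strain.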
Test [2] is described as follows: NCI Yeast Anticancer Drug Screen. Data for the mec2-1 strain (AID 157). Conditions: S. cerevisiae mec2-1 strain, stronger effect = higher value. The method in brief: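 Strain: mec2-1 (DNA repair/cell cycle alteration). Compound exposure, then growth measured; inhibition expressed relative to vehicle.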
The nature of test [3]: NCI Yeast Anticancer Drug Screen. Data for the sgs1 mgt1 strain (AID 161).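 Further: 0% = growth of cultures given vehicle only.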 As to conditions: S. cerevisiae sgs1 mgt1 strain, stronger effect = higher value. Summed up:
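Test agents were incubated with a DNA-repair-mutant yeast strain. Growth was then read and compared against vehicle-treated controls.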

The nature of test [4]: NCI Yeast Anticancer Drug Screen. Data for the cln2 rad14 strain (AID 165).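 Further: 0% = growth equal to vehicle treated cultures.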 Conditions: S. cerevisiae cln2 rad14 strain, stronger effect = higher value. The method in brief:
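Compounds are applied to the cln2 rad14 yeast strain, and growth is then compared with that of vehicle-treated cultures to give inhibition.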

Test [5] in a line: NCI Yeast Anticancer Drug Screen. Data for the bub3 strain (AID 167). As to conditions: S. cerevisiae bub3 mutant strain, stronger effect = higher value. The method in brief: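 Part of a panel of yeast mutants defective in DNA damage repair or cell cycle regulation. Each strain is grown with compound, and inhibition is calculated relative to solvent-treated cultures.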
A short description of test [6]: NCI Yeast Anticancer Drug Screen. Data for the mlh1 rad18 strain (AID 175). As to conditions: S. cerevisiae mlh1 rad18 strain growth inhibition, stronger effect = higher value. The method in brief:
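Read-out is yeast growth inhibition, calculated against vehicle-only controls. The compound was applied to a strain engineered with DNA damage repair alterations.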

Setting [7] is: at 5.0 µM (retest, dose inferred, filed as 0.5).
The mark [8] stands for this setting: at 50.0 µM (retest, dose inferred, filed as 5.0).

About 79,000 compounds went through this panel and 15% of them were active in at least one assay; those are over-represented in the sample as a whole. Unmarked numbers belong to inactive results. The source made the active and inactive calls. No stated cut-off is given here; in the data, active means growth inhibition above about 70%; inactive means the rest.

On to `C=C1CC(COc2ccc3c(C)cc(=O)oc3c2)(c2ccccc2)OC1=O` (configuration not stated), for which the growth inhibition in test [1] (setting [7]) is 32%; in test [1] (setting [8]), 8%; in test [1] (at 50.0 µM) it was 36%; in test [2] (setting [7]) it was -6%; in test [2] (setting [8]), 17%; in test [2] (at 50.0 µM), 27%. Also, the growth inhibition in test [3] (setting [7]) was 17%; in test [3] (setting [8]), 32%; in test [3] (at 50.0 µM), 59.6%; in test [4] (setting [7]), -20%; in test [4] (setting [8]), -6%; in test [4] (at 50.0 µM), 32%. For the same compound, the growth inhibition was 32% in test [5] (setting [7]); 30% in test [5] (setting [8]); 30.2% in test [5] (at 50.0 µM); -10% in test [6] (setting [7]); 22% in test [6] (setting [8]); 41.6% in test [6] (at 50.0 µM).

As to `O=C(O)C(O)C(O)C(O)C(O)CO.[Ag]` (configuration not stated), the growth inhibition in test [1] (setting [7]) is 99% (active); in test [1] (setting [8]) it was 98% (active); in test [1] (at 50.0 µM), 99.2% (active); in test [2] (setting [7]) it was 99% (active); in test [2] (setting [8]) it was 99% (active); in test [2] (at 50.0 µM), 99.3% (active). Further, the growth inhibition in test [3] (setting [7]) is 99% (active); in test [3] (setting [8]), 99% (active); in test [3] (at 50.0 µM), 99.5% (active); in test [4] (setting [7]), 99% (active); in test [4] (setting [8]), 98% (active); in test [4] (at 50.0 µM), 99.3% (active). Moreover, the growth inhibition in test [5] (setting [7]) is 99% (active); in test [5] (setting [8]) it was 98% (active); in test [5] (at 50.0 µM), 99.3% (active); in test [6] (setting [7]) it was 99% (active); in test [6] (setting [8]) it was 98% (active); in test [6] (at 50.0 µM), 99% (active).

In the case of `Cc1cccc2c1nc1ccccc1[n+]2C`, the growth inhibition was -2% in test [1] (setting [7]); 97% (active) in test [1] (setting [8]); 98.3% (active) in test [1] (at 50.0 µM); 7% in test [2] (setting [7]); 97% (active) in test [2] (setting [8]); 97.7% (active) in test [2] (at 50.0 µM). Also, the growth inhibition in test [3] (setting [7]) was -2%; in test [3] (setting [8]), 97% (active); in test [3] (at 50.0 µM) it was 98.5% (active); in test [4] (setting [7]), 2%; in test [4] (setting [8]), 96% (active); in test [4] (at 50.0 µM) it was 87.8% (active). Further, the growth inhibition in test [5] (setting [7]) was -2%; in test [5] (setting [8]), 91% (active); in test [5] (at 50.0 µM), 98.2% (active); in test [6] (setting [7]), 6%; in test [6] (setting [8]), 95% (active); in test [6] (at 50.0 µM), 97.5% (active).

On to `O=c1oc2c3ccc4ccccc4c3n(CCCN3CCCCC3)c2c2ccccc12`, for which the growth inhibition was 81% (active) in test [1] (setting [7]); 81% (active) in test [1] (setting [8]); 54.4% in test [1] (at 50.0 µM); 17% in test [2] (setting [7]); 17% in test [2] (setting [8]); 82.8% (active) in test [2] (at 50.0 µM). Further, the growth inhibition in test [3] (setting [7]) was 35%; in test [3] (setting [8]), 35%; in test [3] (at 50.0 µM), 87.4% (active); in test [4] (setting [7]), 27%; in test [4] (setting [8]) it was 27%; in test [4] (at 50.0 µM), 76% (active). For the same compound, the growth inhibition in test [5] (setting [7]) was -4%; in test [5] (setting [8]) it was -4%; in test [5] (at 50.0 µM) it was 84.8% (active); in test [6] (setting [7]), -13%; in test [6] (setting [8]), -13%; in test [6] (at 50.0 µM), 87.3% (active).

Consider `O=C(O)Cc1ccc2ccccc2c1-c1ccccc1`, for which the growth inhibition in test [1] (setting [7]) is -1%; in test [1] (setting [8]), 93% (active); in test [1] (at 50.0 µM), 86.7% (active); in test [2] (setting [7]), -11%; in test [2] (setting [8]) it was 93% (active); in test [2] (at 50.0 µM) it was 91.8% (active). Moreover, the growth inhibition in test [3] (setting [7]) was 2%; in test [3] (setting [8]), -19%; in test [3] (at 50.0 µM) it was 85% (active); in test [4] (setting [7]) it was -3%; in test [4] (setting [8]), 98% (active); in test [4] (at 50.0 µM) it was 95% (active). Besides, the growth inhibition in test [5] (setting [7]) was -11%; in test [5] (setting [8]), 92% (active); in test [5] (at 50.0 µM) it was 94.7% (active); in test [6] (setting [7]), -20%; in test [6] (setting [8]), 94% (active); in test [6] (at 50.0 µM), 90.2% (active).

For the compound `C=C1CC[C@@H]2C(C)(C)C(O)CCC2(C)C1COc1ccc2ccc(=O)oc2c1` (some centres not stated), the growth inhibition is -10% in test [1] (setting [7]); 94% (active) in test [1] (setting [8]); 85.5% (active) in test [1] (at 50.0 µM); -4% in test [2] (setting [7]); 97% (active) in test [2] (setting [8]); 89.3% (active) in test [2] (at 50.0 µM). The growth inhibition in test [3] (setting [7]) is -1%; in test [3] (setting [8]), 92% (active); in test [3] (at 50.0 µM), 86.7% (active); in test [4] (setting [7]) it was -5%; in test [4] (setting [8]), 94% (active); in test [4] (at 50.0 µM), 85.8% (active). Moreover, the growth inhibition in test [5] (setting [7]) was -40%; in test [5] (setting [8]) it was 94% (active); in test [5] (at 50.0 µM) it was 86.5% (active); in test [6] (setting [7]), -38%; in test [6] (setting [8]), 93% (active); in test [6] (at 50.0 µM) it was 82.8% (active).

As for `O/N=C(/Cc1ccccc1)c1ccc2c(c1)OCO2`, the growth inhibition in test [1] (setting [7]) was -4%; in test [1] (setting [8]) it was 6%; in test [1] (at 50.0 µM) it was -9.8%; in test [2] (setting [7]), -14%; in test [2] (setting [8]), -11%; in test [2] (at 50.0 µM), 4.9%. Also, the growth inhibition is -18% in test [3] (setting [7]); 3% in test [3] (setting [8]); -2.4% in test [3] (at 50.0 µM); -6% in test [4] (setting [7]); 17% in test [4] (setting [8]); 8.6% in test [4] (at 50.0 µM). Besides, the growth inhibition in test [5] (setting [7]) was 6%; in test [5] (setting [8]) it was 29%; in test [5] (at 50.0 µM), 15.1%; in test [6] (setting [7]), -19%; in test [6] (setting [8]), 10%; in test [6] (at 50.0 µM), 2.95%.

`CCOC(=O)c1cn(CC)c2cc(-n3cccc3)ccc2c1=O`: the growth inhibition is -3% in test [1] (setting [7]); 28% in test [1] (setting [8]); 31.4% in test [1] (at 50.0 µM); -1% in test [2] (setting [7]); 21% in test [2] (setting [8]); 20.6% in test [2] (at 50.0 µM). Besides, the growth inhibition is -2% in test [3] (setting [7]); 39% in test [3] (setting [8]); 56.4% in test [3] (at 50.0 µM); -2% in test [4] (setting [7]); 17% in test [4] (setting [8]); 22.2% in test [4] (at 50.0 µM). Moreover, the growth inhibition in test [5] (setting [7]) was 0%; in test [5] (setting [8]), 27%; in test [5] (at 50.0 µM), 33.5%; in test [6] (setting [7]), 1%; in test [6] (setting [8]) it was 50%; in test [6] (at 50.0 µM), 47.2%.

With `CC(=O)c1cc(I)c(O)c2ncccc12`, the growth inhibition was 96% (active) in test [1] (setting [7]); 99% (active) in test [1] (setting [8]); 90.3% (active) in test [1] (at 50.0 µM); 93% (active) in test [2] (setting [7]); 99% (active) in test [2] (setting [8]); 92.5% (active) in test [2] (at 50.0 µM). For the same compound, the growth inhibition in test [3] (setting [7]) is 29%; in test [3] (setting [8]), 98% (active); in test [3] (at 50.0 µM), 93% (active); in test [4] (setting [7]), 69%; in test [4] (setting [8]), 96% (active); in test [4] (at 50.0 µM) it was 88.8% (active). For the same compound, the growth inhibition is 28% in test [5] (setting [7]); 95% (active) in test [5] (setting [8]); 89.5% (active) in test [5] (at 50.0 µM); 100% (active) in test [6] (setting [7]); 100% (active) in test [6] (setting [8]); 87.9% (active) in test [6] (at 50.0 µM).

These data come from PubChem BioAssay (NCI).
